In PubChem BioAssay (NCI):
This is part of a sample that, as a whole, favours compounds with a hit. Of some 79,000 tested, about 15% had one in any assay. Rule as the data show it: active = growth inhibition above about 70%; inactive = the rest. Where a SMILES comes first, the peptide text is derived from it. Bridges are numbered along the chain shown (N, C = ends). [ ]: non-standard residue; d: D form. The star is where a group is joined. PhAc = O=C(Cc1ccccc1)*

Experiments:
[1] = NCI Yeast Anticancer Drug Screen. Data for the rad50 strain (AID 155);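 also: 0% = growth of vehicle-only cultures of the same strain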; conditions: S. cerevisiae rad50 strain growth inhibition; at 50.0 µM; stronger effect = higher value
Method in brief: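 A DNA repair-deficient yeast mutant serves as the test organism; compound-induced growth inhibition is calculated against vehicle-treated cells.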

[2] = NCI Yeast Anticancer Drug Screen. Data for the mec2-1 strain (AID 157); conditions: S. cerevisiae mec2-1 strain, at 50.0 µM, stronger effect = higher value
Method in brief: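 Each compound was tested on mec2-1 yeast, a strain altered in DNA damage repair or cell cycle control. Growth inhibition is reported relative to vehicle.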

[3] = NCI Yeast Anticancer Drug Screen. Data for the sgs1 mgt1 strain (AID 161);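 also: 0% = growth of cultures given vehicle only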; conditions: S. cerevisiae sgs1 mgt1 strain, at 50.0 µM, stronger effect = higher value
Method in brief: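 Inhibition of yeast growth, normalised to vehicle-treated controls, is reported for a strain bearing genetic alterations in DNA damage repair.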

[4] = NCI Yeast Anticancer Drug Screen. Data for the cln2 rad14 strain (AID 165);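 also: 0% = growth equal to vehicle treated cultures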; conditions: S. cerevisiae cln2 rad14 strain, at 50.0 µM, stronger effect = higher value
Method in brief: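 Test compounds were added to cln2 rad14 yeast cultures; inhibition of growth was then determined by comparison with vehicle treatment.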

[5] = NCI Yeast Anticancer Drug Screen. Data for the bub3 strain (AID 167); conditions: S. cerevisiae bub3 mutant strain, at 50.0 µM, stronger effect = higher value
Method in brief: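 Inhibition values come from growth of compound-treated mutant yeast normalised to vehicle-treated controls.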

[6] = NCI Yeast Anticancer Drug Screen. Data for the mlh1 rad18 strain (AID 175); conditions: S. cerevisiae mlh1 rad18 strain growth inhibition; at 50.0 µM; stronger effect = higher value
Method in brief: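 Inhibition values reflect reduced growth of mutant yeast versus vehicle-treated controls following compound exposure; the mutations affect DNA damage repair.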

Measured: growth inhibition

O=C(O)CCNC(=O)c1ccccc1O
inactive: [1] -41.5% | [2] -8.5% | [3] -17.1% | [4] -53.8% | [5] -18.1% | [6] -56.8%

Cc1c(C)c(C(C)O)c(C)c(C(C)O)c1C (stereo unspecified)
inactive: [1] 4.55% | [2] 5.65% | [3] 17.6% | [4] 21.6% | [5] 11.7% | [6] 18.6%

O=CNCCN(C=O)CCO
inactive: [1] -28.6% | [2] -29.9% | [3] -31.9% | [4] 1.85% | [5] -12% | [6] -9.55%

O=C(Cc1ccccc1)N[C@@H]1COC(=O)[C@@H]2CCCN2C(=O)[C@@H]2CCCN2C1=O (PhAc-[dS]-Pro-Pro; ester 1-C)
inactive: [1] -33.4% | [2] 5.85% | [3] -17.2% | [4] 27.4% | [5] -1.7% | [6] -8.95%

O=C(N/N=C/c1c(O)ccc2ccccc12)c1ccccc1
inactive: [1] 29% | [2] 11.3% | [3] 42.1% | [4] 5% | [5] 16.1% | [6] 26.4%

CC(C)CNC(=O)Cn1c2c(c3ccccc31)CCCC2
inactive: [1] -4.5% | [2] -32.7% | [3] 1.4% | [4] 3.75% | [5] -14.8% | [6] -10.8%

COc1ccc(NC(=O)COc2ccc(Cl)cc2Cl)cc1
inactive: [1] 22.9% | [2] 26.8% | [3] 31.4% | [4] 36% | [5] 33% | [6] 19.6%

CC(=O)Nc1cc2c3c(c1)CCCN3CCC2
inactive: [1] -24.4% | [2] -14.8% | [3] -38.2% | [4] 25.9% | [5] 27.6% | [6] -3.6%

COc1cc(CCl)cc(OC)c1OC
inactive: [1] -13.7% | [2] -12% | [3] -7.7% | [4] -21.9% | [5] -7.65% | [6] -11.8%

O=C1c2ccccc2-c2ccc(I)cc21
inactive: [1] 5.15% | [2] -1.7% | [3] 2.25% | [4] -17.6% | [5] 8.45% | [6] 26.2%

Cn1c(=O)n(C2(C)CSC2)c2ccccc21
inactive: [1] -27.2% | [2] -14.6% | [3] -46.1% | [4] -3.95% | [5] -3.35% | [6] -33.9%

CSc1ccc(C2=CCCCC2)cc1
inactive: [1] -4.35% | [2] -1.7% | [3] 0.05% | [4] -15% | [5] 0.95% | [6] 17.9%

O=C(NCCNc1ccccc1)C12CC3CC(CC(C3)C1)C2
inactive: [1] -4.2% | [2] 1.35% | [3] -3.9% | [4] -2.4% | [5] 19.1% | [6] 9.5%

Nc1ccn(C2OC(CCl)C(O)C2O)c(=O)n1 (stereo unspecified)
inactive: [1] 17.2% | [2] 3.2% | [3] -4.15% | [4] 4.1% | [5] -39.9% | [6] -36.1%

Clc1nncc(SCc2ccccc2)c1SCc1ccccc1
inactive: [1] 17.2% | [2] 11.6% | [3] 8.3% | [4] -9% | [5] 22.5% | [6] 8.4%

CC1OC1P(=O)(O)O (stereo unspecified)
inactive: [1] 16.6% | [2] -5.9% | [3] -4.55% | [4] 1.7% | [5] -3.3% | [6] -6.55%

O=C(O)c1cnc2cc3c(cc2c1Nc1cccc(C(F)(F)F)c1)OCO3
inactive: [1] 29% | [2] -8.85% | [3] 5.15% | [4] 6.7% | [5] 29.4% | [6] 4.05%

CCOC(=O)N1C2C=C(C)C(ON2C(=O)c2ccccc2)C2C(C)C(=O)N21 (stereo unspecified)
inactive: [1] -3.8% | [2] -10.7% | [3] -5.8% | [4] 18.1% | [5] -17.5% | [6] -13.4%

CC(=O)Oc1ccc(C2c3cc(OC(C)=O)c(OC(C)=O)cc3CC3C(=O)OCC32)cc1OC(C)=O (stereo unspecified)
inactive: [1] 2.45% | [2] -4.85% | [3] 2.6% | [4] -36.3% | [5] 12.3% | [6] 1.1%

COc1cccc(C(=O)O)c1[N+](=O)[O-]
inactive: [1] -19.1% | [2] -26.6% | [3] -24% | [4] -46.1% | [5] -6.05% | [6] -1%

COc1ccc(OC)c(/C=C/C(=O)NC(CO)CSCSC)c1 (stereo unspecified)
inactive: [1] -0.35% | [2] 4.75% | [3] -3.9% | [4] -10.8% | [5] 21.5% | [6] -24.4%
